Inconclusive results are not listed. Where a call stands in place of a potency, no number is given. Some compounds were tested as several samples or in several runs, with calls that do not always agree. Activity calls are given as the source filed them. Calls come from the whole dose curve; as a rule, active = well fitted cell-killing curve with a large enough effect in the repeat runs; inconclusive = weak or mixed curves, or effect the other way; inactive = no such curve, though single readings can be large or run the other way.
Potency is the fitted concentration of half-maximal effect.

The nature of the test: qHTS assay to identify small molecule antagonists of the retinoid-related orphan receptor gamma (ROR-gamma) signaling pathway - cell viability counter screen (AID 1159520). Note: nearly all actives have a fitted effect of over 50% in size. The following applies: Tet-on RORgamma CHO cells viability, ATP luminescence, 16 h; series mostly up to 92.4 µM. The text has this:
U.S. Tox21 Program National Center for Advancing Translational Sciences [NCATS] NIH Chemical Genomics Center [NCGC] U.S. Environmental Protection Agency [EPA] National Institutes of Environmental Health Sciences [NIEHS] National Toxicology Program [NTP] U.S. Food and Drug Administration [FDA] Tox21 Assay Overview: Nuclear steroid hormone receptors are involved in many biological processes including inflammatory responses, cell proliferation, and apoptosis. Environmental factors or compounds disrupting these nuclear receptor pathways and gene expression may promote susceptibility to immunotoxicants and autoimmune diseases. One important group of these expression factors are the retinoid-related orphan receptors. To assess compounds that may interfere with the retinoid-related orphan receptor gamma (ROR-gamma) transcription factor, a cell-based luciferase assay was used. The CHO cell-based assay utilizes a TET-inducible ROR expression factor and ROR response element-LUC reporter gene. Reporter gene activity was induced using Doxycycline Hyclate and measured after 16 hr incubation. Tet-on ROR gamma CHO cells were used to screen against the Tox21 10K compound library for cytotoxicity by measuring the viability of the cells based on the quantitation of the ATP.
Tox21 Assay Protocol Summary: Tet-on ROR gamma CHO cells were dispensed at 1,000 cells in 4 uL of culture medium per well into white wall/solid bottom 1536-well plates using a Multidrop Combi (Thermo Scientific, Waltham, MA) dispenser. Following incubation at 37 C and 5% CO2 for 4 hr, 23 nL of compounds dissolved in DMSO, positive controls or DMSO only were transferred by a Pintool station (Kalypsys, San Diego, CA) and after 2 hr incubation at 37 C, one ul of 1 uM (final concentration) of Doxycycline Hyclate was added to all the wells by using a Flying Reagent Dispenser (FRD) (Aurora Discovery, San Diego, CA). After 16 hr incubation at 37 C and 5% CO2, 5 uL of CellTiter-Glo reagent (Promega Corporation, Madison, WI) was added to each assay plate using FRD. After 30 min incubation at room temperature, luminescence was quantified on a ViewLux plate reader (Perkin Elmer, Waltham, MA).
For `OC(Cn1cncn1)(Cn1cncn1)c1ccc(F)cc1F`, the Potency entry was “inactive”.
As for `CC(O)CN(CCN(CC(C)O)CC(C)O)CC(C)O` (stereo not given), the Potency result was “inactive”.
Consider `CCC1(c2ccccc2)C(=O)NCNC1=O`, for which the Potency result was “inactive”.
Turning to `O=C(O)CCC(=O)O`, the Potency entry was “inactive”.
Take `O=C1CN(/N=C/c2ccc([N+](=O)[O-])o2)C(=O)N1`: the Potency entry is “inactive”.
Take `O=S(=O)(O)c1ccc2cc(O)ccc2c1`: the Potency entry was “inactive”.
In the case of `O=C(O)CCCCCCCC(=O)O`, the Potency result was “inactive”.
For `C[C@]12C=CC(=O)C=C1CC[C@@H]1[C@@H]2[C@@H](O)C[C@@]2(C)[C@H]1CC[C@]2(O)C(=O)CO`, the Potency result was “inactive”.
`CC1(C)[C@@H]2CC[C@@]1(C)C(=O)C2`: the Potency entry is “inactive”.
For `CCCCC(CC)COC(=O)/C=C/c1ccc(OC)cc1` (stereo not given), the Potency entry is “inactive”.
Consider `O=C(c1ccccc1)c1ccccc1`, for which the Potency result was “inactive”.
In the case of `CCCN(CCC)S(=O)(=O)c1ccc(C(=O)O)cc1`, the Potency entry was “inactive”.
Under `CNC[C@H](O)c1cccc(O)c1` stands “inactive”; under `CC(C)(Oc1ccc(C2CC2(Cl)Cl)cc1)C(=O)O` (stereo not given), “inactive”; under `CC(=O)OCC(COC(C)=O)OC(C)=O`, “inactive”.
`CC(=O)Nc1nnc(S(N)(=O)=O)s1`: the Potency entry is “inactive”.
Take `NC(=O)c1ccccc1O`: the Potency result is “inactive”.
`Cn1cc[nH]c1=S`: the Potency result is “inactive”.
In the case of `Oc1ccc(/C=C/c2cc(O)cc(O)c2)cc1`, the Potency result is “inactive”.
In the case of `Cc1cc(=O)n(-c2ccccc2)n1C` it was “inactive”.
For `COc1ccc2[nH]cc(CCNC(C)=O)c2c1`, the Potency result was “inactive”.
As for `c1ccc2[nH]ccc2c1`, the Potency is 2.69 µM (active) and inactive.
For the molecule `O=C(O)CCCCC(=O)O`, the Potency entry is “inactive”.
For the molecule `CCCNC(=O)NS(=O)(=O)c1ccc(Cl)cc1`, the Potency result is “inactive”.
In the case of `C1N2CN3CN1CN(C2)C3`, the Potency result is “inactive”.
Consider `NC(=O)NC1NC(=O)NC1=O` (stereo not given), for which the Potency result is “inactive”.
Regarding `O=C1NC(=O)c2ccccc21`, the Potency entry was “inactive”.
Take `Cc1noc(NS(=O)(=O)c2ccc(N)cc2)c1C`: the Potency result is “inactive”.
On to `NC(N)=NC(=O)c1nc(Cl)c(N)nc1N`, for which the Potency result was “inactive”.
In the case of `O=C(c1ccccc1)C(O)c1ccccc1` (stereo not given), the Potency entry is “inactive”.
As for `Cn1c(=O)c2[nH]cnc2n(C)c1=O`, the Potency entry was “inactive”.
Under `Nc1ccc(C(=O)O)cc1` stands “inactive”; under `O=C(O)c1[nH]n(-c2ccc(S(=O)(=O)O)cc2)c(=O)c1N=Nc1ccc(S(=O)(=O)O)cc1`, “inactive”.
For the molecule `CCCCC1C(=O)N(c2ccccc2)N(c2ccccc2)C1=O`, the Potency entry was “inactive”.
For the molecule `NS(=O)(=O)c1cc(C(=O)O)c(NCc2ccco2)cc1Cl`, the Potency entry is “inactive”.
As for `Nc1ccc(O)c(C(=O)O)c1`, the Potency entry was “inactive”.
As to `Cc1ccccc1C(OCCN(C)C)c1ccccc1` (stereo not given), the Potency entry was “inactive”.
As for `O=c1cc[nH]c(=S)[nH]1`, the Potency result was “inactive”.
`Cc1ccc(S(=O)(=O)NC(=O)NN2CCCCCC2)cc1`: the Potency result was “inactive”.
In the case of `COc1c2occc2cc2ccc(=O)oc12`, the Potency result was “inactive”.
